# Measurements published in publication PMC11062922 (Nature Chemical Biology, 2023).
# Read-outs that look alike come from different tables or passages of the source.
# Columns and labels:
# Set-up in all cases: species or system human, MV4-11 + K-562 + COLO205 + SK-N-BE2 + OVCAR-8
# CDC42BPB = conditions: read-out: apparent Kd; compound concentrations: 100 nM and 1000 nM (sheet 'Samples'), CATDS: 0.18288519935085101; n = 1
# PRKX = conditions: read-out: apparent Kd; compound concentrations: 100 nM and 1000 nM (sheet 'Samples'), CATDS: 0.17762279557226701; n = 1
# ROCK1 = conditions: read-out: apparent Kd; compound concentrations: 100 nM and 1000 nM (sheet 'Samples'), CATDS: 0.39431900573288498; n = 1
# ROCK2 = conditions: read-out: apparent Kd; compound concentrations: 100 nM and 1000 nM (sheet 'Samples'), CATDS: 0.422625118244225; n = 1
# CAMK2B = conditions: read-out: apparent Kd; compound concentrations:100 nM and 1000 nM (sheet 'Samples'); n = 1
# PBK = conditions: read-out: apparent Kd; compound concentrations:100 nM and 1000 nM (sheet 'Samples'); n = 1
# PKN1 = conditions: read-out: apparent Kd; compound concentrations:100 nM and 1000 nM (sheet 'Samples'); n = 1
# CDC42BPG = conditions: read-out: apparent Kd; compound concentrations:100 nM and 1000 nM (sheet 'Samples'); n = 1
# FLT4 = conditions: read-out: apparent Kd; compound concentrations:100 nM and 1000 nM (sheet 'Samples'); n = 1
# MAP3K1 = conditions: read-out: apparent Kd; compound concentrations:100 nM and 1000 nM (sheet 'Samples'); n = 1
# MAP4K5 = conditions: read-out: apparent Kd; compound concentrations:100 nM and 1000 nM (sheet 'Samples'); n = 1
# STK10 = conditions: read-out: apparent Kd; compound concentrations:100 nM and 1000 nM (sheet 'Samples'); n = 1
# CDC42 = conditions: read-out: apparent Kd, compound concentrations: 100 nM and 1000 nM (sheet 'Samples'), n = 1
# CDKL5 = conditions: read-out: apparent Kd; compound concentrations: 100 nM and 1000 nM (sheet 'Samples'), CATDS: 0.51116349982272002; n = 1
# CAMKK2 = conditions: read-out: apparent Kd; compound concentrations: 100 nM and 1000 nM (sheet 'Samples'), CATDS: 0.352133758471873; n = 1
# EGFR = conditions: read-out: apparent Kd; compound concentrations: 100 nM and 1000 nM (sheet 'Samples'), CATDS: 0.86194262245046105; n = 1
# CDK10 = conditions: read-out: apparent Kd; compound concentrations:100 nM and 1000 nM (sheet 'Samples'); n = 1
# GSK3A = conditions: read-out: apparent Kd; compound concentrations:100 nM and 1000 nM (sheet 'Samples'); n = 1
# GSK3B = conditions: read-out: apparent Kd; compound concentrations:100 nM and 1000 nM (sheet 'Samples'); n = 1
# ILK = conditions: read-out: apparent Kd; compound concentrations:100 nM and 1000 nM (sheet 'Samples'); n = 1
# PRKCB = conditions: read-out: apparent Kd; compound concentrations: 100 nM and 1000 nM (sheet 'Samples'), CATDS: 0.15520106797875899; n = 1
# PRKCI = conditions: read-out: apparent Kd; compound concentrations:100 nM and 1000 nM (sheet 'Samples'); n = 1
# RPS6KA6 = conditions: read-out: apparent Kd; compound concentrations:100 nM and 1000 nM (sheet 'Samples'); n = 1
# RPS6KB1 = conditions: read-out: apparent Kd; compound concentrations:100 nM and 1000 nM (sheet 'Samples'); n = 1
# CDK4 = conditions: read-out: apparent Kd; compound concentrations: 100 nM and 1000 nM (sheet 'Samples'), CATDS: 0.32683838675566101; n = 1
# MAP2K2 = conditions: read-out: apparent Kd; compound concentrations: 100 nM and 1000 nM (sheet 'Samples'), CATDS: 0.35471612701675298; n = 1
# PDGFRB = conditions: read-out: apparent Kd; compound concentrations: 100 nM and 1000 nM (sheet 'Samples'), CATDS: 0.32038670462926999; n = 1
# CDK2 = conditions: read-out: apparent Kd; compound concentrations: 100 nM and 1000 nM (sheet 'Samples'), CATDS: 0.44900253923849898; n = 1
# CDK6 = conditions: read-out: apparent Kd; compound concentrations: 100 nM and 1000 nM (sheet 'Samples'), CATDS: 0.29293356798223702; n = 1
# CSNK2A2 = conditions: read-out: apparent Kd; compound concentrations: 100 nM and 1000 nM (sheet 'Samples'), CATDS: 0.29769898154006003; n = 1
# DJA1 = tested on: T1, DJA1; conditions: read-out: apparent Kd; compound concentrations: 100 nM and 1000 nM (sheet 'Samples'), CATDS: 0.11539226669729399; n = 1
# T1 construct: gene DNAJA1
# HSP90AA1 = conditions: read-out: apparent Kd; compound concentrations: 100 nM and 1000 nM (sheet 'Samples'), CATDS: 0.12399635685572399; n = 1
# HSP90B1 = conditions: read-out: apparent Kd; compound concentrations: 100 nM and 1000 nM (sheet 'Samples'), CATDS: 0.12934168659945999; n = 1
# HSPE1 = conditions: read-out: apparent Kd; compound concentrations: 100 nM and 1000 nM (sheet 'Samples'), CATDS: 0.19606542414911901; n = 1
# PGK1 = conditions: read-out: apparent Kd; compound concentrations: 100 nM and 1000 nM (sheet 'Samples'), CATDS: 0.21364088639266299; n = 1
# PKM = conditions: read-out: apparent Kd; compound concentrations: 100 nM and 1000 nM (sheet 'Samples'), CATDS: 0.14448823643602399; n = 1
smiles,measurement,setting,value
CC1=C(C(=O)Nc2cc(Cl)c3[nH]ncc3c2)C(c2ccc(C(F)(F)F)cc2)CC(=O)N1 (centres unmarked) [GSK466317A],potency estimated from few doses,CDC42BPB,1940 nM
same,potency estimated from few doses,PRKX,2180 nM
same,potency estimated from few doses,ROCK1,277 nM
same,potency estimated from few doses,ROCK2,246 nM
C[C@@H]1CCN(C(=O)CO)C[C@@H]1N(C)c1ncnc2[nH]ccc12 [PFE-PKIS_34],potency estimated from few doses,CAMK2B,563 nM
same,potency estimated from few doses,PBK,1930 nM
same,potency estimated from few doses,PKN1,1140 nM
COc1cc2ncn(-c3cc(O[C@@H](C)c4ccccc4Cl)c(C(N)=O)s3)c2cc1OC [GSK237700A],potency estimated from few doses,CDC42BPG,2140 nM
same,potency estimated from few doses,FLT4,1530 nM
same,potency estimated from few doses,MAP3K1,1500 nM
same,potency estimated from few doses,MAP4K5,2080 nM
same,potency estimated from few doses,STK10,1820 nM
COc1ccc(Nc2nccc(N3CCC(NC(=O)Nc4cccc(C(C)=O)c4)C3)n2)cc1 (centres unmarked) [GSK1379731A],potency estimated from few doses,CDC42; CATDS: 0.48931368679936299,1580 nM
same,potency estimated from few doses,CDKL5,1450 nM
CN(C)C(=O)O[C@H]1CN[C@H](C#Cc2cc3ncnc(Nc4ccc(OCc5cccc(F)c5)c(Cl)c4)c3s2)C1 [GSK182497A],potency estimated from few doses,CAMKK2,2010 nM
same,potency estimated from few doses,EGFR,175 nM
CN1C[C@@H]2Cn3c(c(C4=C(c5cn(C)c6ccccc56)C(=O)NC4=O)c4ccccc43)C[C@H]2C1.Cl [RO0320557-001],potency estimated from few doses,CDK10,1200 nM
same,potency estimated from few doses,GSK3A,53.4 nM
same,potency estimated from few doses,GSK3B,41.5 nM
same,potency estimated from few doses,ILK,2350 nM
same,potency estimated from few doses,PKN1,2490 nM
same,potency estimated from few doses,PRKCB,20.3 nM
same,potency estimated from few doses,PRKCI,1930 nM
same,potency estimated from few doses,RPS6KA6,386 nM
same,potency estimated from few doses,RPS6KB1,104 nM
COc1cc2ncn(-c3cc(OCc4ccccc4C(F)(F)F)c(C(=O)N(C)C)s3)c2cc1OC [GSK1030062A],potency estimated from few doses,CDK4,2020 nM
same,potency estimated from few doses,MAP2K2,1720 nM
same,potency estimated from few doses,PDGFRB,2110 nM
Cl.NS(=O)(=O)c1ccc(N/N=C2\C(=O)Nc3cccc(CCc4ccncc4)c32)cc1 [GW352430A],potency estimated from few doses,CDK2,936 nM
same,potency estimated from few doses,CDK6,2160 nM
same,potency estimated from few doses,CSNK2A2,2070 nM
Cn1cc(C2=C(c3c4n(c5ccccc35)CCCC4)C(=O)NC2=O)c2ccccc21 [RO0318259-000],potency estimated from few doses,CDC42; CATDS: 0.12762221298853901,1480 nM
same,potency estimated from few doses,DJA1,1920 nM
same,potency estimated from few doses,HSP90AA1,1590 nM
same,potency estimated from few doses,HSP90B1,1440 nM
same,potency estimated from few doses,HSPE1,644 nM
same,potency estimated from few doses,PGK1,561 nM
same,potency estimated from few doses,PKM,1130 nM
